Our source for the composite z-score and z-score values is PubChem BioAssay.

Assay [1] in a line: small molecules captured by biotinylated probe aFSTL3 – biochemical, small-molecule microarray, fluorescence 635/667, stem cell growth factor project, primary screen (AID 1064).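 Also: measures binding of the biotinylated anti-FSTL3 antibody to printed compounds.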 Conditions: higher = more signal.
The nature of assay [2]: binders from COS7 lysate, DM2A8 probe, primary screen, torsin A project, cell lysate, small-molecule microarray, fluorescence 635/667 (AID 1065). Conditions: higher = more signal, COS7 lysate expressing mutant human TOR1A.
Assay [3] can be described thus: small molecules captured by biotinylated probe aFGF2 – biochemical, small-molecule microarray, fluorescence 635/667, stem cell growth factor project, primary screen (AID 1067).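 Also: measures binding of biotinylated aFGF2 protein to printed compounds on slides; z-score merges feature fluorescence and signal-to-noise across triplicate slides.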 Conditions: higher = more signal.
Assay [4] in a line: small molecules captured by biotinylated probe aFGF10 – biochemical, small-molecule microarray, fluorescence 635/667, stem cell growth factor project, primary screen (AID 1071).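 Also: score merges 667 nm spot intensity and signal to noise from triplicate slides.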 Conditions: higher = more signal.
Assay [5] concerns the target Neurogenic locus notch homolog protein 2 (Homo sapiens) (UniProt Q04721). Kind of assay: small molecules binding Notch2 protein – biochemical, small-molecule microarray, 635 nm fluorescence, stem cell growth factors, primary screen (AID 1073). Conditions: higher = more signal.
Assay [6] concerns the target Pro-neuregulin-1, membrane-bound isoform (Homo sapiens) (UniProt Q02297). Kind of assay: small molecules binding neuregulin-1 protein – biochemical, small-molecule microarray, fluorescence 635/667, psychiatric disease protein project, primary screen (AID 1075).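 Also: score combines 667 nm spot fluorescence with signal to noise.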 Conditions: NRG1 binding, 635 nm fluorescence, higher = more signal.
Assay [7] relates to Neuregulin-1 EGF-like domain. Description: small molecules binding NRG1 EGF domain – biochemical, small-molecule microarray, 635 nm fluorescence, primary screen (AID 1081).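 Also: binding of the protein to compounds printed on small-molecule microarray slides.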 Conditions: higher = more signal.
Assay [8] can be described thus: FRG1 expression reporter modulators in myotubes – cell-based, C2C12 myotubes, firefly/Renilla luciferase, luminescence, FRG1 inhibition for FSHD, primary screen (AID 1084). Conditions: FRG1 promoter luciferase, higher = more signal, called active from +8 up or from −8 down.
Assay [9] in a line: small molecules captured by biotinylated probe aFST – biochemical, small-molecule microarray, fluorescence 635/667, stem cell growth factor project, primary screen (AID 1086).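 Also: score merges 667 nm fluorescence with signal-to-noise of each printed compound spot.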 Conditions: higher = more signal.
Assay [10] is described as follows: binders of probe aHhip on microarray, primary screen, stem cell growth factor project, biochemical, small-molecule microarray, fluorescence 635/667 (AID 1087).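 Also: score merges spot fluorescence at 667nm with spot signal to noise ratio.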 Conditions: higher = more signal.

Calls of active or inactive are those of the source.

Chain of Pro-neuregulin-1, membrane-bound isoform (Homo sapiens) (Q02297 whole entry, looked up, the tested form may be a part, canonical isoform): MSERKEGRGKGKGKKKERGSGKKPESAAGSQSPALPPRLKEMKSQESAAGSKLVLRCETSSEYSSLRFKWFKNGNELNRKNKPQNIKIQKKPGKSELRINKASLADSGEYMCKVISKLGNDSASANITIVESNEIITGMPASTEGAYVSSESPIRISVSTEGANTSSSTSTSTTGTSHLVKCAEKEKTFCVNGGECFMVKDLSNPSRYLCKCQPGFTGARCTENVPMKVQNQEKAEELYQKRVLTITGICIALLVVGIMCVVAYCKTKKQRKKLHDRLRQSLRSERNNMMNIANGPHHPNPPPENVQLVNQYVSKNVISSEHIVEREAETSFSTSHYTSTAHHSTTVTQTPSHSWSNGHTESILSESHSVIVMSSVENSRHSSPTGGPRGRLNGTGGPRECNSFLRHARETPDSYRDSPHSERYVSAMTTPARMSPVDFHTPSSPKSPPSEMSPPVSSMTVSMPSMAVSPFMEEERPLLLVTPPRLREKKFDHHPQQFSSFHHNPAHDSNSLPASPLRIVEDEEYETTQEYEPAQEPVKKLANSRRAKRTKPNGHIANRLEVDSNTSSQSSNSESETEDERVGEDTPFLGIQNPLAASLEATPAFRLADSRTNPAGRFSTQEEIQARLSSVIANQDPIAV
Chain of Neurogenic locus notch homolog protein 2 (Homo sapiens) (Q04721 whole entry, looked up, canonical isoform): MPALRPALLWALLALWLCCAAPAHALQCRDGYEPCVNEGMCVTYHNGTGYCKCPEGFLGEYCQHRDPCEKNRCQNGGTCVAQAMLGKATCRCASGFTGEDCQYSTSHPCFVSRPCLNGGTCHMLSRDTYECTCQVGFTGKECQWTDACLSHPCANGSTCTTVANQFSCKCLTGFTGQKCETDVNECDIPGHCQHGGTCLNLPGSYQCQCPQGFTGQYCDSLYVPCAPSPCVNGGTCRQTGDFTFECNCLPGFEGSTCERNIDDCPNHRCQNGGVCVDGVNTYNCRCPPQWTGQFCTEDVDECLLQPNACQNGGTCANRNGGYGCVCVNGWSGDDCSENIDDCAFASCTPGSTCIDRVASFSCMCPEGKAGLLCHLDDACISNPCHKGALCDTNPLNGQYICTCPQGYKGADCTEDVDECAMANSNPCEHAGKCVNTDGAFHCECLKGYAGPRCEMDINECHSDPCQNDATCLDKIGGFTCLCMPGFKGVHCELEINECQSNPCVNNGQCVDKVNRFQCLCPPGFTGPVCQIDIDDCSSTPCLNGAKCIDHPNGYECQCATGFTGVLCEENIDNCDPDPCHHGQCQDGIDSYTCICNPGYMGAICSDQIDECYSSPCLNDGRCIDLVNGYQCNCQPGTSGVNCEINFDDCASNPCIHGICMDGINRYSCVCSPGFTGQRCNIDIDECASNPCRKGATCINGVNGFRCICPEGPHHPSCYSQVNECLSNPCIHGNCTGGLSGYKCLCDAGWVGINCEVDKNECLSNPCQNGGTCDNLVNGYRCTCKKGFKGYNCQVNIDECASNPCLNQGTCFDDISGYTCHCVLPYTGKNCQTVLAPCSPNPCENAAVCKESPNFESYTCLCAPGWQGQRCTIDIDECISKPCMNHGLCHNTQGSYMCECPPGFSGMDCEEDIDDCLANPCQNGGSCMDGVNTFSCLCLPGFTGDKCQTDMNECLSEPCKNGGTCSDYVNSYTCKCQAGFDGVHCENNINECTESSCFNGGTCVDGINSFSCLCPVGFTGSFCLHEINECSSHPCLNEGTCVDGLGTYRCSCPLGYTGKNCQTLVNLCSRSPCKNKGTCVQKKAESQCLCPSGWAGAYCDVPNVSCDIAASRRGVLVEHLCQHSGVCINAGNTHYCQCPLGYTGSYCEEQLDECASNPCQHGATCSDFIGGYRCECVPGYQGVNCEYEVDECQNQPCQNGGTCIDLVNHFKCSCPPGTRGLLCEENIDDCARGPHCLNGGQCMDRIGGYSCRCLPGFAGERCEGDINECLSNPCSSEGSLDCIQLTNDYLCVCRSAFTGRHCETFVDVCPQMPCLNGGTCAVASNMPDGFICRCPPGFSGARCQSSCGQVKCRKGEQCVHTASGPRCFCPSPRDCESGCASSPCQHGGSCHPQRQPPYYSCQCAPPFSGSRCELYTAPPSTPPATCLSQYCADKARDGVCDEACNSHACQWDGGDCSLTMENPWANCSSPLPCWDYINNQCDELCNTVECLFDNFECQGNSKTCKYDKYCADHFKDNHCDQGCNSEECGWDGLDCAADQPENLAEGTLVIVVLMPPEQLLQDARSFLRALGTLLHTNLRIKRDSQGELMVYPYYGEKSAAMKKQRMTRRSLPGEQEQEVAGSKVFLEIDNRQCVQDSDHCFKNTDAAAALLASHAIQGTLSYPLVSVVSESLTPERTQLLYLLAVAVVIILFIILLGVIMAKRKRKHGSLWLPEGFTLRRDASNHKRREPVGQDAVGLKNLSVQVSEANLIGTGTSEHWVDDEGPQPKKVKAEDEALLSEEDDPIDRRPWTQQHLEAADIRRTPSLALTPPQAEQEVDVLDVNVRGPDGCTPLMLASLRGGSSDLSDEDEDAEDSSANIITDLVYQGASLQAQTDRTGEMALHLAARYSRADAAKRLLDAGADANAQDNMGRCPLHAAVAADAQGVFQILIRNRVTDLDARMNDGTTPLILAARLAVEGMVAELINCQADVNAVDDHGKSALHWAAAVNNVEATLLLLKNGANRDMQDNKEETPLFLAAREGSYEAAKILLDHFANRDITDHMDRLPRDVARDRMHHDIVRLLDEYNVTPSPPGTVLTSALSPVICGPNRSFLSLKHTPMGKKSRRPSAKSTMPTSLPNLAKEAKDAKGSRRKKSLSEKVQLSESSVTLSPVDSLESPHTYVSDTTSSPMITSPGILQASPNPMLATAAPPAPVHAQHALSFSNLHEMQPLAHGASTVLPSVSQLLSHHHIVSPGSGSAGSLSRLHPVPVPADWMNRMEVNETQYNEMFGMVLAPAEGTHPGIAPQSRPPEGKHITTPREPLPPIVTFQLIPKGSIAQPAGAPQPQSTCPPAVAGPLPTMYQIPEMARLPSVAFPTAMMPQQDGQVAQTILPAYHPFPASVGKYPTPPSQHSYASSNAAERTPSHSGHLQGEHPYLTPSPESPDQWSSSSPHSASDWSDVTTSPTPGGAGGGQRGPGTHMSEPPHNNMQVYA

As to `O=C1[C@H]2[C@H]3[C@H](O)[C@H](O)CC(=NOCc4ccccc4)[C@@H]3CC[C@H]2C(=O)N1c1ccc(F)cc1F`, the composite z-score was 1.17 in [1]; -0.0135 in assay [2]; -0.197 in [3]; 0.423 in assay [4]; 0.104 in assay [5]; -0.0591 in assay [6]. For the same molecule, the composite z-score in [7] was -0.646; in assay [9] it was 0.0704; in [10] it was -0.236. Besides, in assay [8], the z-score is -0.738 (inactive).
As to `COc1ccc(COC(=O)NN=C2C[C@@H](O)[C@@H](O)[C@@H]3[C@@H]4C(=O)N(Cc5ccccc5)C(=O)[C@@H]4CC[C@H]23)cc1`, the composite z-score is 1.51 in assay [1]; 0.111 in assay [2]; -0.0574 in assay [3]; 0.009 in assay [4]; -0.234 in [5]; -0.318 in assay [6]. Further, the composite z-score in assay [7] was -0.411; in assay [9], 1.39; in assay [10], -0.284. In addition, in [8], the z-score was 0.319 (inactive).
Regarding `Cn1c(=O)n2n(c1=O)[C@H]1[C@H](O)[C@@H]3O[C@@H]3C(=O)[C@H]1CC2`, the composite z-score was -0.439 in assay [1]; 0.197 in assay [2]; -0.128 in [3]; 0.355 in [4]; 0.584 in [5]; -0.208 in [6]. Moreover, the values for the composite z-score in assay [7], in [9] and in assay [10] were 0.712, 0.95 and 0.0053, respectively. The z-score in assay [8] is 0.101 (inactive).
Regarding `CC(C)(C)N1C(=O)[C@H]2[C@H]3[C@H](O)[C@H](O)CC(=NO[C@@H]4O[C@H](CO)[C@@H](O)[C@H](O)[C@H]4O)[C@H]3CC[C@H]2C1=O`, the composite z-score in assay [1] was -0.477; in [2], 0.128; in assay [3], -0.17; in assay [4], 0.569; in assay [5] it was 0.45; in [6], 0.947. Also, the composite z-score in [7] was 0.389; in assay [9], 0.263; in assay [10], -0.0994. In addition, in assay [8], the z-score was 0.599 (inactive).
Turning to `C[C@H]1Cc2c(COc3ccccc3)nc3c(c2CO1)CN(CCOc1ccccc1)CC3`, the composite z-score in [1] was -0.762; in [2], 0.665; in [3] it was -0.0468; in assay [4], 0.503; in assay [5], 1.28; in [6], 0.455. Besides, the results for the composite z-score in [7], in [9] and in [10] were 0.794, 0.0632 and -0.174, respectively. Moreover, the z-score in assay [8] was -1.16 (inactive).
Consider `CO[C@H]1COC(=O)CC=C[C@H](C)COC(=O)[C@@H](C)NC(=O)CC=C[C@@H]1C`, for which the composite z-score in assay [1] is -0.512; in assay [2] it was 1.94; in assay [3] it was -0.0996; in assay [4], 0.231; in [5], -0.0457; in assay [6] it was -0.79. Also, the composite z-score in assay [7] is 0.219; in assay [9], -0.214; in assay [10] it was 0.0794. In [8], the z-score was 0.464 (inactive).
Regarding `CC[C@@H](c1ccccc1)n1c(=O)n2n(c1=O)[C@H]1[C@H](O)[C@@H]3O[C@@H]3C(=NOC[C@@H](O)COCc3ccco3)[C@H]1CC2`, the composite z-score is -0.437 in [1]; 0.615 in assay [2]; -0.116 in [3]; 0.25 in assay [4]; -1.17 in assay [5]; -0.552 in assay [6]. Also, the values for the composite z-score in assay [7], in assay [9] and in [10] were 0.727, -0.113 and -0.741, respectively. Moreover, the z-score in assay [8] is 0.0269 (inactive).
Turning to `CCOC(=O)[C@H](Cc1ccccc1)NC(=O)CCC1CC(OC(=O)NCc2ccc3c(c2)OCO3)CC2(CCCC(COC(=O)NCCC(C)C)O2)O1` (stereo not given in full), the composite z-score is -0.545 in [1]; 0.107 in [2]; -0.0193 in [3]; 0.755 in assay [4]; 0.523 in [5]; 1.41 in assay [6]. Further, the composite z-score in [7] came out at 1.06; in assay [9] it was 0.169; in assay [10], 0.268. For the same molecule, the z-score in assay [8] was 0.548 (inactive).
On to `O=C1[C@H]2[C@H]3[C@H](O)[C@H](O)CC(=NOC[C@@H](O)COCc4ccco4)[C@H]3CC[C@H]2C(=O)N1Cc1ccccc1`, for which the composite z-score in assay [1] is -0.414; in assay [2], 1.33; in assay [3] it was -0.21; in [4], 0.17; in assay [5] it was -0.224; in assay [6] it was -0.346. For the same molecule, the composite z-score in [7] is 0.299; in [9], -0.222; in assay [10] it was -0.132. Besides, in assay [8], the z-score was 0.272 (inactive).
As to `O=C(NN=C1C[C@@H](O)[C@@H](O)[C@@H]2[C@@H]3C(=O)N(C4CCCCC4)C(=O)[C@@H]3CC[C@H]12)OCc1ccccc1`, the composite z-score was 1.01 in assay [1]; 0.553 in [2]; 0.0679 in assay [3]; 0.0977 in [4]; 1.1 in assay [5]; -0.131 in assay [6]. In addition, the composite z-score was -0.287 in [7], 0.324 in [9] and -0.558 in assay [10]. In assay [8], the z-score was -0.242 (inactive).
Consider `CCOC(=O)C1=NO[C@@]2(C=C(Br)C3(OCCCO3)[C@H]3O[C@H]32)C1`, for which the composite z-score in assay [1] was 0.224; in assay [2], 0.0735; in [3], -0.116; in [4], 1.05; in assay [5], 0.282; in assay [6] it was -0.467. In addition, the composite z-score in [7] turned out to be 0.646; in assay [9], 0.248; in assay [10], 0.0972. Besides, the z-score in [8] was 0.0274 (inactive).
Take `COC(=O)CC=C[C@@H](C)[C@@H](C=NOC[C@@H](O)[C@H]1O[C@@H]2OC(C)(C)O[C@@H]2[C@H]1O)NS(=O)(=O)c1ccc(C)cc1`: the composite z-score in assay [1] is -0.383; in assay [2] it was 0.746; in assay [3], -0.171; in [4], 0.347; in assay [5], 0.463; in assay [6] it was -0.0399. The composite z-score was -0.124 in assay [7], 0.155 in [9] and -0.641 in assay [10]. In [8], the z-score was 0.703 (inactive).
Consider `CCOC(=O)[C@H](CC(C)C)NC(=O)CCC1CC(OC(=O)NCc2cccc3ccccc23)CC2(CCCC(COC(=O)NCCOC)O2)O1` (stereo not given in full), for which the composite z-score was -0.56 in [1]; 0.071 in [2]; -0.0216 in assay [3]; 0.482 in assay [4]; 1.36 in [5]; 1.27 in assay [6]. Also, the figures for the composite z-score in assay [7], in assay [9] and in assay [10] were 0.931, 0.754 and -0.214, respectively. The z-score in [8] is -0.0725 (inactive).
As for `C=CC[C@@H]1C=C[C@H](ON=C(C)CCC(=O)OC[C@H]2O[C@H](c3ccccc3)C=C[C@@H]2Oc2ccc(OC)cc2)[C@@H](CO)O1`, the composite z-score in [1] is -0.409; in assay [2], -0.324; in [3], -0.163; in [4] it was 0.13; in [5], -1.06; in [6] it was 0.372. In addition, the composite z-score in assay [7] was 0.215; in assay [9] it was -0.303; in [10], -0.147. In assay [8], the z-score is 0.403 (inactive).
Turning to `C#CCCCON=C1C[C@@H](O)[C@@H](O)[C@@H]2[C@@H]3C(=O)N(c4ccc(F)cc4F)C(=O)[C@@H]3CC[C@@H]12`, the composite z-score is -0.398 in assay [1]; 1.69 in assay [2]; -0.138 in assay [3]; 0.103 in assay [4]; 0.329 in assay [5]; 0.0095 in [6]. Besides, the results for the composite z-score in [7], in assay [9] and in assay [10] were -0.114, 0.0638 and 0.235, respectively. Moreover, in [8], the z-score was -0.236 (inactive).
On to `CCc1cc2c(nc1CC)CCN(CCC(C)=NO[C@@H](C)c1cn([C@H](CO)Cc3ccccc3)nn1)C2`, for which the composite z-score in assay [1] was -0.0739; in assay [2], 0.39; in assay [3], -0.123; in [4] it was 0.112; in assay [5] it was -0.0274; in [6], 0.373. In addition, the composite z-score in [7] is -0.0269; in [9], 0.283; in assay [10], 0.115. Also, in [8], the z-score is 0.704 (inactive).
For `CCCNC(=O)OC[C@H]1O[C@H](c2ccccc2)C=C[C@@H]1Oc1ccc(OC)cc1`, the composite z-score in assay [1] is -0.428; in assay [2], 0.273; in assay [3], 0.0299; in assay [4], 0.594; in [5] it was 0.344; in [6], -0.327. For the same molecule, the results for the composite z-score in [7], in assay [9] and in assay [10] were -0.0407, -0.246 and -0.0994, respectively. In addition, the z-score in assay [8] is -0.0983 (inactive).
